AID923: qHTS Assay for Allosteric/Competitive Inhibitors of Caspase-1: Spectroscopic Profiling in AFC Spectral Region. AID 923, 2007. compound fluorescence, AFC spectral region (405/520 nm). 75,000 tested, 1.1% active. Potency, µM (top dose mostly 57.5 µM), for inactives: at the top dose fluorescence increase, most hits filed as activators; note: potency is the fitted concentration of half-maximal effect; 0% is about no effect
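Compound autofluorescence profiled at 405 nm ex/520 nm em during kinetic caspase 1 run (50 nM enzyme, 5 uM Ac-WEHD-AFC, HEPES pH 7.5, 10 mM DTT). Titration up to 57 uM; baseline from regression intercept, normalized to AFC standard curve.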
A350 fluor: compounds fluorescent in Alexa 350 spectral region; 59,000 tested, 11% active; Compound autofluorescence, 340/450 nm, Alexa 350 dye-equivalents; hits give high values; max dye-equivalent concentration, M; in the data active = max dye-equivalent concentration above about 10 nM; inconclusive = mostly about 1.1 nM to 9.6 nM
HSD17B inh: HSD17B dehydrogenase inhibition; recombinant HSD17B10, NADH fluorescence kinetic; Potency, µM (titrated, usually from 57.1 µM), without a hit: at the top dose activity change, negative = inhibition, hits mostly inhibitors; 75,000 tested, 7.6% active; AID 893;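 note: the protocol describes HADH2 (HSD17B10) and not the HSD17B4 of the title; potency is the fitted concentration of half-maximal effect; % is set by controls: 0 for no effect and ±100 for the full control effect; nearly all actives have a fitted effect of over 70% in size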
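Activity followed as NADH fluorescence increase (ex 360, em 450 nm) every 30 seconds for 4 min, using final 90 uM beta-hydroxybutyryl CoA and 1 mM NAD+. Recombinant His-tagged enzyme, 20 nM, pH 9.0 Tris buffer, 15 min compound preincubation.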
HADH2 inhib: blocks human hydroxyacyl-CoA dehydrogenase type II; Q99714; recombinant HADH2, NADH fluorescence, beta-hydroxybutyryl-CoA; Potency, µM (highest dose often 57.1 µM), for the others: at the highest dose activity change, negative = inhibition, usual class: inhibitors; 73,000 tested, 3.4% active; AID 886; note: potency is the fitted concentration of half-maximal effect; % is set by controls: 0 for no effect and ±100 for the full control effect; nearly all actives have a fitted effect of over 60% in size
Target sequence (Q99714 whole entry, looked up, one chain of several): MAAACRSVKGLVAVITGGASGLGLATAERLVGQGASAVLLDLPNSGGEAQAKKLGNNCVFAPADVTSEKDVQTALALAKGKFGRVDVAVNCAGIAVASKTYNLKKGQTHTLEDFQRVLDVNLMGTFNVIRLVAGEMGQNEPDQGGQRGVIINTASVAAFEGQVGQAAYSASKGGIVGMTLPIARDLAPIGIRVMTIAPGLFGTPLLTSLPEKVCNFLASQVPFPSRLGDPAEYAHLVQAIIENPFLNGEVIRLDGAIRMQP
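Activity measured as NADH fluorescence gain (360/450 nm), taken as the change between first and last reads of a 4-min kinetic run. Conditions: pH 9.0 Tris buffer, 20 nM E. coli-expressed His-tagged enzyme, 1 mM NAD+, 90 uM beta-hydroxybutyryl-CoA; 15-min compound preincubation.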
CRE-bla Fsk: alters forskolin-stimulated CRE reporter signaling in CHO cells. CHO CRE-bla reporter (cAMP response element driving beta-lactamase), forskolin EC10, beta-lactamase ratio. Potency, µM (highest dose often 38.2 µM), for inactives: at the highest dose activity change, negative = inhibition, usual class: activators. 71,000 tested, 2.5% active; active = well fitted activation curve with a large enough effect in the signal ratio, with a control signal flat, not every such curve was filed as active; inconclusive = small, poorly fitted or top-dose-only effect, or effect the other way, or a change in a side signal; the % refers to the signal ratio; note: potency is the fitted concentration of half-maximal effect; % of control where 0% means no effect
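The 460nm/530nm emission ratio after CCF4 loading defined %Activity, from which AC50 values were obtained. CRE-bla CHO cells received compound dilution series together with an EC10 level of NKH 477 for 3 hours at 37 degrees Celsius.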
4-MU autofl: compounds fluorescent in 4-MU spectral region; max dye-equivalent concentration, M; 59,000 tested, 11% active; compound autofluorescence, 340/450 nm, 4-MU equivalents; hits give high values; AID 589; in the data active = max dye-equivalent concentration above about 10 nM; inconclusive = mostly about 1.1 nM to 9.6 nM
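Intrinsic fluorescence at 340/450 nm (ex/em) was read after 15 min at room temperature in pH 8.0, 100 mM Tris. Each compound concentration expressed as 4-MU-equivalent concentration from a six-point 4-MU standard series on each plate.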
* hit, by the source's call; [ ] = dose if it differs, or a comment. Sampled rows, rich in hits. Any-hit rate of the full collection: about 14%. Unless noted, calls come from the whole dose curve; as a rule, active = well fitted curve in the direction sought with a large enough effect; inconclusive = small, poorly fitted or top-dose-only effect, or another doubt; inactive = no such curve, though single readings can be large; an effect the other way counts as inactive or inconclusive.

CCCC/C=C/C(NC(=O)c1cccs1)c1ccccc1 (centres undefined) was read as AID923 1%, HSD17B inh -9%, HADH2 inhib -9% and CRE-bla Fsk 1%.
`Cc1cc(C(=O)COC(=O)c2n[nH]c3ccccc23)c(C)n1C` gave AID923 -2%, A350 fluor inactive, HSD17B inh inconclusive, HADH2 inhib -1%, CRE-bla Fsk -24% and 4-MU autofl inactive.
COc1ccc2c(c1)c(=O)oc1cc(OCC(=O)NC3CC3)ccc12 was read as AID923 1%, A350 fluor 1.2e-07M*, HSD17B inh 13µM*, HADH2 inhib 78%, CRE-bla Fsk 4% and 4-MU autofl 1e-07M*.
Screening Cc1nnc(SCC(=O)c2ccc(S(=O)(=O)N3CCOCC3)cc2)n1-c1ccccc1 returned AID923 0%, A350 fluor inactive, HSD17B inh -12%, HADH2 inhib -16%, CRE-bla Fsk 3% and 4-MU autofl inactive.
O=C(O)c1ccc(SSc2ccc(C(=O)O)cn2)nc1 was read as AID923 0%[11.5 µM], A350 fluor inactive, HSD17B inh inconclusive, HADH2 inhib 0.05µM*, CRE-bla Fsk inconclusive and 4-MU autofl inactive.
`O=S(=O)(Cc1ccccc1)N1CCc2ccccc21` gave AID923 0%, A350 fluor inactive, HSD17B inh -1%, HADH2 inhib -6%, CRE-bla Fsk -7% and 4-MU autofl inactive.
`COCCOC(=O)c1ccccc1C(=O)OCCOC` gave AID923 -1%, HSD17B inh 1%, HADH2 inhib 5% and CRE-bla Fsk -11%.
CCN(CC)S(=O)(=O)c1cccc(C(=O)Nc2cccnc2)c1 was read as AID923 2%, A350 fluor 2.3e-08M*, HSD17B inh 7%, HADH2 inhib 4%, CRE-bla Fsk 6% and 4-MU autofl 2e-08M*.
`COc1cc(C(=O)OCC(=O)c2cc(C)n(C)c2C)cc(OC)c1OC` gave AID923 0%, A350 fluor inactive, HSD17B inh -4%, HADH2 inhib 19%, CRE-bla Fsk 2.5µM* and 4-MU autofl inactive.
Screening CCCn1c(C)nc2c(N3CCN(C)CC3)nc(C)nc21 returned AID923 0%, HSD17B inh 16%, HADH2 inhib 0% and CRE-bla Fsk inconclusive.
For COC(=O)N1CCC2(CC1)CN(C(=O)Nc1cccc(C#N)c1)C2 the results were AID923 -1%, A350 fluor inactive, HSD17B inh 8%, HADH2 inhib 3%, CRE-bla Fsk inconclusive and 4-MU autofl inactive.
For O=C(Nc1ccc2nsnc2c1)c1ccc2c(c1)OCO2 the results were AID923 4%, A350 fluor 1.1e-08M*, HSD17B inh inconclusive, HADH2 inhib inconclusive, CRE-bla Fsk 16% and 4-MU autofl 1.1e-08M*.
For O=C(O)[C@@H]1[C@@H](C(=O)Nc2ccccc2)[C@@H]2C=C[C@@H]1O2 the results were AID923 5%[11.5 µM], A350 fluor inactive, HSD17B inh -6%[11.4 µM], HADH2 inhib 10%[11.4 µM], CRE-bla Fsk 10%[7.6 µM] and 4-MU autofl inactive.
O=C(O)CCC1COc2ccccc2O1 (centres undefined) was read as AID923 2%, A350 fluor inactive, HSD17B inh -5%, HADH2 inhib 0%, CRE-bla Fsk 8% and 4-MU autofl inactive.
Screening CCOc1ccc2nc(-c3ccc(OC)c(OC)c3)cc(C(=O)O)c2c1 returned AID923 2%, A350 fluor 2.3e-08M*, HSD17B inh inconclusive, HADH2 inhib -16%, CRE-bla Fsk inconclusive and 4-MU autofl 2.5e-08M*.
`CCC(=O)c1cc(F)c(N2CCN(S(=O)(=O)c3ccc(C)cc3)CC2)cc1C` gave AID923 2%, HSD17B inh -4%, HADH2 inhib 5%[11.4 µM] and CRE-bla Fsk inconclusive.
Screening O=C(c1ccc(=O)oc1)N1CCOCC1 returned A350 fluor 1.9e-07M* and 4-MU autofl 1.8e-07M*.
For NC(N)=NCCCC(=O)O the results were AID923 0%[11.5 µM], A350 fluor inactive, HSD17B inh 2%[11.4 µM], HADH2 inhib 2%[11.4 µM], CRE-bla Fsk 0%[7.6 µM] and 4-MU autofl inactive.
O=C(O)c1cc(-c2ccc3c(c2)OCO3)nc2ccccc12 was read as AID923 0%, A350 fluor inconclusive, HSD17B inh -1%, HADH2 inhib -14%, CRE-bla Fsk -8% and 4-MU autofl inconclusive.
N#Cc1c(N)nc(SCC(=O)NCCc2ccccc2)c(C#N)c1-c1cccs1 was read as A350 fluor 5e-07M* and 4-MU autofl 4.6e-07M*.
Screening COc1ccc([C@@H]2CC(=O)c3c(O)cc(O[C@@H]4O[C@@H](CO[C@@H]5O[C@@H](C)[C@@H](O)[C@@H](O)[C@H]5O)[C@@H](O)[C@@H](O)[C@H]4O)cc3O2)cc1O returned A350 fluor inactive, HADH2 inhib 1%, CRE-bla Fsk -10% and 4-MU autofl inactive.
Screening c1coc(CNc2nc(N3CCCCC3)nc3ccccc23)c1 returned AID923 -1%, A350 fluor 2.8e-07M*, HSD17B inh 32µM*, HADH2 inhib -11%, CRE-bla Fsk -5% and 4-MU autofl 2.9e-07M*.
`Nc1ccc(SC(F)(F)F)cc1C(=O)c1ccccc1` gave AID923 0%, HSD17B inh -10%, HADH2 inhib -5% and CRE-bla Fsk inconclusive.
For FC(F)(F)c1cccc(N2CCN(c3ccc4nnc(-c5ccccc5)n4n3)CC2)c1 the results were AID923 -1%, HSD17B inh -17% and HADH2 inhib 10%.
Cc1cccc(Cn2c(N(C)Cc3ccccc3)nc3c2c(=O)[nH]c(=O)n3C)c1 was read as AID923 -2%, HSD17B inh inconclusive, HADH2 inhib 5% and CRE-bla Fsk 13µM*.
Screening O=c1c(-c2ccc(F)cc2)nc2cnc(Oc3cccc(Cl)c3)nc2n1C1CC1 returned AID923 14%, A350 fluor inactive, HSD17B inh -28%, HADH2 inhib -2%, CRE-bla Fsk 11% and 4-MU autofl inactive.
`COC(=O)c1cc(NC(=O)Cn2c(=O)cnc3ccccc32)cc(C(=O)OC)c1` gave AID923 -2%, A350 fluor 2.8e-08M*, HSD17B inh -13%, HADH2 inhib 8%, CRE-bla Fsk -1% and 4-MU autofl 3e-08M*.

Source: PubChem BioAssay
